Several values for one entry are separate records, joined by “and”; a condition that tells them apart may be missing. Identical values can stand only once. Results filed as inconclusive are left out. Some compounds were tested as several samples or in several runs, with calls that do not always agree. Activity calls are given as the source filed them.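 The calls were made as follows, unless noted: active = normalized viability below 100% at a tested concentration; inactive = the rest.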
Assays:
[1] = viability loss in pontine glioma line – cell-based, SU-DIPG-XVII, MIPE5.0, CellTiter-Glo, qHTS, dose response (AID 1347060; cut-off not given, nearly all actives have AC50 up to about 26 µM;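 also: cells exposed to compound for 48 hours before viability readout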); conditions: CellTiter-Glo ATP luminescence
[2] = viability loss in pontine glioma line – cell-based, SU-DIPG-XIII, MIPE4.0, CellTiter-Glo, qHTS, dose response (AID 1347061; cut-off not given, nearly all actives have AC50 up to about 37 µM;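 also: cells exposed to compound for 48 hours before readout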); conditions: CellTiter-Glo ATP luminescence
[3] = viability loss in pontine glioma line – cell-based, JHH-DIPG-1, MIPE4.0, CellTiter-Glo, qHTS, dose response (AID 1347062; cut-off not given, nearly all actives have AC50 up to about 27 µM;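 also: cells exposed to compound for two days before readout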); conditions: JHH-DIPG-1 viability, CellTiter-Glo ATP luminescence
[4] = viability loss in pontine glioma line – cell-based, SU-DIPG-XIII, MIPE5.0, CellTiter-Glo, qHTS, dose response (AID 1347064; cut-off not given, nearly all actives have AC50 up to about 23 µM;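 also: cells exposed to compound for 48 hours before the viability read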); conditions: CellTiter-Glo ATP luminescence
[5] = viability loss in pontine glioma line – cell-based, SU-DIPG-XXV, MIPE5.0, CellTiter-Glo, qHTS, dose response (AID 1347065; cut-off not given, nearly all actives have AC50 up to about 26 µM;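 also: cells exposed to compound for 48 hours before ATP readout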); conditions: CellTiter-Glo ATP luminescence
[6] = growth inhibition of DIPG cells – cell-based, MIPE4.0 library, CellTiter-Glo luminescence, qHTS (AID 1347066; cut-off not given, nearly all actives have AC50 up to about 30 µM;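 also: cells exposed to compound for 48 hours before readout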); conditions: SU-DIPG-VI viability, CellTiter-Glo ATP luminescence
[7] = JHH-DIPG-1 glioma cell viability, MIPE5.0 library, CellTiter-Glo luminescence, qHTS (AID 1347067; cut-off not given, nearly all actives have AC50 up to about 26 µM;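 also: cells exposed to compound for 48 hours before readout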); conditions: JHH-DIPG-1 glioma viability, CellTiter-Glo ATP luminescence
[8] = growth inhibition of DIPG cells – cell-based, MIPE5.0 library, qHTS (AID 1347068; cut-off not given, nearly all actives have IC50 up to about 30 µM;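 also: cells exposed to compound for 48 hours before viability readout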); conditions: SU-DIPG-XXV viability
[9] = viability loss with induced miR-34 in A549 – imaging, A549 dox-inducible miR-34, nuclei and caspase counts, primary screen (AID 1347080;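 active = compounds whose cell count with miR-34 switched on is under 0.7 times the count with it off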); conditions: A549 miR-34 inducible, Hoechst nuclei count, 48 h
[10] = MELAS cybrid and Rieske KO viability enhancers – cell-based, MELAS cybrids, Rieske KO mouse fibroblasts, CellTiter-Glo, primary screen (AID 1508586;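 active = mean z-score across replicates of 1.96 or higher in either the MELAS or the Rieske mutant cell line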;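 also: z relative to plate mean and SD of compound and empty wells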); conditions: low glucose
[11] = growth inhibition, single agent or in combination, cell-based, chromothripsis tumors, cisplatin or BGB combos (AID 1671449; in the data active = inhibition above about 80%;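 also: cells exposed for 96 hours; 0% = vehicle DMSO and 100% = killing by high DMSO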); conditions: LFS_MB_P medulloblastoma cells
[12] = growth inhibition, single agent and combos, cell-based, chromothripsis tumors, cisplatin or BGB combos (AID 1671450; in the data active = inhibition above about 80%;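 also: cells exposed to compound for four days; 0% = vehicle DMSO and 100% = cell killing by high DMSO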); conditions: HDN33 neuroblastoma cells, stronger effect = higher value
[13] = growth inhibition, single agents and combos, ICB984, cell-based, cisplatin or BGB combos, synergistic combos for chromothripsis tumors (AID 1671451; call rule not given here;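 also: cells exposed for 96 hours before readout; 0% = vehicle DMSO and 100% = killing by high DMSO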); conditions: ICB984 medulloblastoma cells, drug combinations, stronger effect = higher value
[14] = growth inhibition, single agents and combos, HTB85, cell-based, BGB or cisplatin IC20 combos, synergistic combos for chromothripsis tumors (AID 1671453; in the data active = inhibition above about 80%;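 also: cells exposed for 96 hours before readout; 0% = vehicle DMSO and 100% = high DMSO killing control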); conditions: HTB85 osteosarcoma cells, drug combinations, stronger effect = higher value
[15] = growth inhibition, MDA-MB-436, cell-based, BGB or cisplatin combos, synergistic combos for chromothripsis tumors (AID 1671458; call rule not given here;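 also: cells exposed for 96 hours; 0% = vehicle DMSO and 100% = killing by high DMSO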); conditions: MDA-MB-436 breast carcinoma growth inhibition, drug combinations, stronger effect = higher value
[16] = BT084 cell growth, single and combined drugs, ICGC_MB145, cisplatin and BGB IC40 combos (AID 1671461; in the data active = inhibition above about 80%;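 also: cells exposed to drugs for 96 hours; 0% = vehicle DMSO and 100% = high DMSO full killing control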); conditions: BT084 medulloblastoma cells, drug combinations, stronger effect = higher value
[17] = RCMB18 cell growth, single agent and combined, cisplatin and BGB IC40 combos (AID 1671462; in the data active = inhibition above about 80%;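 also: cells exposed to compound for four days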); conditions: RCMB18 medulloblastoma cells, stronger effect = higher value
[18] = compounds altering HSF1 focus formation in cells – imaging, Selleck Cancer Library (AID 1347162; in the data active = plate-normalised HSF1 focus index below about 0.46); conditions: human cells, HSF1 nuclear foci imaging, at 10 µM; SSMD: measured here: HSF1 foci SSMD mean; cell count: measured here: cell number; plate-normalised HSF1 focus index: stronger effect = lower value
[19] = drug combination growth inhibition, ovarian cancer – cell-based, oncology-focused library, rucaparib conditional, profiling panel (AID 1508598); conditions: patient-derived ovarian cancer cells, CellTiter-Glo viability, 144 h, stronger effect = lower value
[20] = stronger effect = lower value, cell number ratio, induced over uninduced
[21] = measured here: relative caspase fold change +Dox/-Dox
[22] = measured here: total cells with miR-34 induction, stronger effect = lower value
[23] = measured here: total cells without miR-34 induction
[24] = MELAS cybrid survival, CellTiter-Glo 48 h, stronger effect = higher value
[25] = Rieske KO mouse fibroblast survival, CellTiter-Glo 72 h

COc1ccc(-c2nc(N3CCOCC3)c3sc(CN(C)c4ncc(C(=O)NO)cn4)cc3n2)cn1
AC50 [1]: 23.5 nM (active)
AC50 [2]: 37.2 nM (active)
AC50 [3]: 13.2 nM (active)
AC50 [4]: 26.3 nM (active)
AC50 [5]: 14.8 nM (active)
AC50 [6]: 2.63 nM (active)
AC50 [7]: 6.62 nM (active)
IC50 [8]: 295 nM (active)
fold change [9, 20]: 1.02 (inactive)
fold change [9, 21]: 0.447
cell count [9, 22]: 1250
cell count [9, 23]: 1230
z-score [10, 24]: -0.053 (inactive)
z-score [10, 25]: -3.69
inhibition ([11]; at 0.5 µM, stronger effect = higher value): -17.1% (inactive) and 84.7% (active)
inhibition ([11]; measured here: combination with BGB IC20, at 0.005 µM): -19% and -26.8%
inhibition ([11]; measured here: combination with BGB IC40, at 0.005 µM): -13.4% and -10.7%
inhibition ([11]; measured here: combination with BGB IC40, at 0.05 µM): -8.69% and -6.92%
inhibition ([11]; measured here: combination with cisplatin, at 0.5 µM, stronger effect = higher value): -32.9% and 119%
inhibition ([11]; measured here: combination with cisplatin, at 5 µM, stronger effect = higher value): 120% and 126%
inhibition ([12]; BGB combo, at 5 µM): 99.9% and 99.7%
inhibition ([12]; at 0.5 µM): 98.9% (active) and 93.4% (active)
inhibition ([12]; cisplatin combo, at 5 µM): 99.9%
inhibition ([12]; measured here: with BGB IC20 combination, at 0.5 µM): 97.8% and 90.5%
inhibition ([12]; measured here: with cisplatin IC20 combination, at 0.5 µM): 99.5% and 96.1%
inhibition ([12]; single agent, at 5 µM): 99.9%
inhibition ([13]; BGB IC20 combo, at 0.005 µM): 85.9% and 87.2%
inhibition ([13]; BGB IC40 combo, at 0.005 µM): 93.2% and 94%
inhibition ([13]; BGB IC40 combo, at 0.05 µM): 101%
inhibition ([13]; at 0.5 µM): -8.74% (inactive) and -32% (inactive)
inhibition ([13]; cisplatin combo, at 0.05 µM): 101%
inhibition ([13]; cisplatin combo, at 0.5 µM): 10.9% and -33%
inhibition ([13]; cisplatin combo, at 5 µM): 21.2% and -18.3%
inhibition ([13]; measured here: 5 uM single agent, at 5 µM): 1.99% and 3.43%
inhibition ([14]; at 0.5 µM): 99.5% (active) and 95.4% (active)
inhibition ([14]; measured here: with BGB IC20, at 0.5 µM): 99.5% and 93.3%
inhibition ([14]; measured here: with BGB IC20, at 5 µM): 99.8% and 99.9%
inhibition ([14]; measured here: with cisplatin IC20, at 0.5 µM): 99.9%
inhibition ([14]; measured here: with cisplatin IC20, at 5 µM): 100% and 99.9%
inhibition ([14]; single agent, at 5 µM): 99.9%
inhibition ([15]; at 0.5 µM): 55.1% (inactive) and 39.3% (inactive)
inhibition ([15]; measured here: BGB combination, at 0.5 µM): 45.2% and 33.3%
inhibition ([15]; measured here: BGB combination, at 5 µM): 89.9% and 80.2%
inhibition ([15]; measured here: cisplatin combination, at 0.5 µM): 50.8% and 33.9%
inhibition ([15]; measured here: cisplatin combination, at 5 µM): 91.2% and 86.1%
inhibition ([16]; at 0.5 µM): 84.3% (active) and 90.7% (active)
inhibition ([16]; cisplatin combination, at 0.5 µM): 99.6% and 101%
inhibition ([16]; cisplatin combination, at 5 µM): 102% and 106%
inhibition ([16]; measured here: BGB IC40 combination 0.05 uM, at 0.05 µM): 55.4% and 3.88%
inhibition ([16]; single agent, at 5 µM): 109% and 106%
inhibition ([17]; at 0.5 µM): 90.3% (active) and 89.8% (active)
inhibition ([17]; cisplatin combo, at 5 µM): 97.3% and 101%
inhibition ([17]; measured here: BGB IC40 combination, at 0.05 µM): 42.1% and 41.3%
inhibition ([17]; measured here: combination with cisplatin, at 0.5 µM): 91.8% and 91.3%
inhibition ([17]; single agent, at 5 µM): 98.7% and 99.3%

Cc1ccc(NC(=O)c2cccc(C(C)(C)C#N)c2)cc1Nc1ccc2ncn(C)c(=O)c2c1
AC50 [1]: 2090 nM (active)
AC50 [2]: 4180 nM (active)
AC50 [3]: 5900 nM (active)
AC50 [4]: 1480 nM (active)
AC50 [5]: 7420 nM (active)
outcome [6]: inactive
AC50 [7]: 934 nM (active)
fold change [9, 20]: 0.944 (inactive)
fold change [9, 21]: 1.09
cell count [9, 22]: 5830
cell count [9, 23]: 6180
SSMD [18]: 3.15
cell count [18]: 7560
plate-normalised HSF1 focus index [18]: 1.12 (inactive)
z-score [10, 24]: 0.493 (inactive)
z-score [10, 25]: -1.35
viability ([19]; at 0.000305 µM, OCI-C5x cells, with rucaparib 10 µM, 100% = cells with rucaparib alone): 126% (inactive)
viability ([19]; at 0.000305 µM, OCI-C5x cells, without rucaparib): 104% (inactive)
viability ([19]; at 0.000305 µM, OCI-P5x cells, with rucaparib 20 µM, 100% = cells with rucaparib alone): 95.5% (active)
viability ([19]; at 0.000305 µM, OCI-P5x cells, without rucaparib): 90.4% (active)
viability ([19]; at 0.00122 µM, OCI-C5x cells, with rucaparib 10 µM, 100% = cells with rucaparib alone): 129% (inactive)
viability ([19]; at 0.00122 µM, OCI-C5x cells, without rucaparib): 115% (inactive)
viability ([19]; at 0.00122 µM, OCI-P5x cells, with rucaparib 20 µM, 100% = cells with rucaparib alone): 107% (inactive)
viability ([19]; at 0.00122 µM, OCI-P5x cells, without rucaparib): 95.5% (active)
viability ([19]; at 0.00488 µM, OCI-C5x cells, with rucaparib 10 µM, 100% = cells with rucaparib alone): 128% (inactive)
viability ([19]; at 0.00488 µM, OCI-C5x cells, without rucaparib): 109% (inactive)
viability ([19]; at 0.00488 µM, OCI-P5x cells, with rucaparib 20 µM, 100% = cells with rucaparib alone): 107% (inactive)
viability ([19]; at 0.00488 µM, OCI-P5x cells, without rucaparib): 99.1% (active)
viability ([19]; at 0.0195 µM, OCI-C5x cells, with rucaparib 10 µM, 100% = cells with rucaparib alone): 116% (inactive)
viability ([19]; at 0.0195 µM, OCI-C5x cells, without rucaparib): 124% (inactive)
